Source: PubChem BioAssay AID934 (National Center for Advancing Translational Sciences (NCATS), 2007)
Results filed as inconclusive are left out. A number with no mark means an inactive call. Calls of active or inactive are those of the source. Calls follow the shape of the dose curve; as a rule, active = well fitted activation curve with a large enough effect; inconclusive = small, poorly fitted or top-dose-only effect; inactive = flat fitted curve, though single readings scatter.

test: Parental Cell Counter Screen for Stat Signaling Pathway Assay; conditions: ME-180 (cervical carcinoma) parental cells, blue fluorescence artefact counter-screen; series mostly up to 38.3 µM; activity (fluorescence increase): at the top concentration
Excerpt: NIH Molecular Libraries Screening Centers Network [MLSCN] NIH Chemical Genomics Center [NCGC] MLSCN Grant: None NCGC Assay Overview: This assay is a counter screen for the Stat signaling pathway assay (PubChem AID 446). The Stat assay is cell-based and measures Interleukin 6 (IL-6) mediated modulation of a beta-lactamase reporter gene controlled by a STAT inducible element (SIE-bla cells, Invitrogen). IL-6 is a cytokine that signals via the JAK/STAT pathway and is implicated in cancer and inflammation. […] Compounds active in the parental ME-180 cells are likely fluorescent.
NCGC Assay Protocol Summary: Cells were trypsinized, washed in assay medium (AM, OPTI MEM with 0.5% fetal bovine serum, 0.1 mM nonessential amino acids, 1 mM sodium pyruvate, 10mM HEPES pH 7.3, 100U/ml penicillin, and 100 ug/ml streptomycin) and suspended at […] in AM. Approximately 2500 cells in 5 uL/well was dispensed into 1536-well plates and the cells were incubated overnight at 37 C. 23 nL of compound were delivered by a pin tool and 1 uL of IL-6 (40 pM final concentration in AM) was added. After plates were incubated at 37 C for 5 hrs, 1uL of detector mix (LiveBLAzerTM, Invitrogen) was added, the plates incubated at room temperature for 2.5 hrs, and fluorescence intensity at 460 and 530 nm emissions was measured at 405 nm excitation by an Envision (Perkin Elmer).

First: COc1cc2nc(-c3ccccc3)nc(N3CCCC3)c2cc1OC
Second: COc1cc(-c2nn3c(COc4ccccc4)nnc3s2)cc(OC)c1OC
The “activity (fluorescence increase)” value of the first is lower: 4.63% for the first, 8.33% for the second.

Going from O=C1CC(N(O)C2CC(=O)N(Cc3ccccc3)C2=O)C(=O)N1Cc1ccccc1 (stereo not given) to N=C(N)SCc1cccc2c(=O)cc(-c3ccccc3)oc12, the “activity (fluorescence increase)” value falls from 21.3% to 8.49%.

Compared with CCN(CC)CCNc1ccc(CO)c2sc3ccccc3c(=O)c12, COc1ccc(C(=O)CCN(C)C)c2ccccc12 is higher in “activity (fluorescence increase)” value: -13.1% for the first, 15.7% for the second.

First: CCC(=O)Nc1nc(C)c(Oc2ccccc2)c(=O)[nH]1
Second: COc1c2c(nc3ccccc13)O[C@@H]([C@@](C)(O)CO)C2
The “activity (fluorescence increase)” value of the first is lower: 1.85% for the first, 9.35% for the second.

Compared with OC[C@@H]1CCC[C@H](n2cnc3c(=S)nc[nH]c32)O1, Nc1ncnc2c1ncn2[C@@H]1O[C@H](CO)[C@@H](O)[C@H]1O is lower in “activity (fluorescence increase)” value: 5.56% for the first, 1.85% for the second.

Compared with Cc1ccccc1CNc1ncnc2c1ncn2[C@@H]1O[C@@H](CO)[C@H](O)[C@@H]1O, OC[C@@H]1O[C@@H](n2cnc3c(SCc4ccccc4)ncnc32)[C@@H](O)[C@H]1O is lower in “activity (fluorescence increase)” value: 12.1% for the first, 0.926% for the second.

First: CC[C@@H]1CN2CCc3cc(OC)c(OC)cc3[C@H]2C[C@@H]1C[C@H]1NCCc2cc(OC)c(OC)cc21
Second: CC[C@@H]1CN2CCc3cc(OC)c(OC)cc3[C@H]2C[C@@H]1C[C@@H]1NCCc2cc(OC)c(OC)cc21
The “activity (fluorescence increase)” value of the first is lower: 7.48% for the first, 9.35% for the second.

Compared with COc1cccc2c1C(=O)c1c(O)c3c(c(O)c1C2=O)C[C@@](O)(C(=O)CO)C[C@@H]3O[C@H]1C[C@H](N)[C@H](O)[C@H](C)O1, COc1cccc2c1C(=O)c1c(O)c3c(c(O)c1C2=O)C[C@](O)(C(=O)CO)C[C@H]3O[C@@H]1C[C@H](N)[C@H](O)[C@H](C)O1 is lower in “activity (fluorescence increase)” value: 17.6% for the first, 10.3% for the second.

First: CC(C)(C)C1CCC2(CC1)C(C#N)=C(SCC(=O)Nc1ccccc1)NC(=O)C2C#N (stereo not given)
Second: CC(C)C[C@H]1C(=O)N2CCC[C@H]2[C@]2(O)O[C@](NC(=O)[C@@H]3C=C4c5cccc6[nH]c(Br)c(c56)CC4N(C)C3)(C(C)C)C(=O)N12 (stereo not given in full)
The “activity (fluorescence increase)” value of the first is higher: 24.1% for the first, 11.1% for the second.

Compared with CCCCc1nc(NCCNC(=O)c2ccco2)c(C#N)c2c1CSC(C)(C)C2, CCCCSc1nc(N)c(C#N)c(-c2cccs2)c1C#N is higher in “activity (fluorescence increase)” value: 25.9% for the first, 38% for the second.

Compared with O=C(Oc1oc(-c2ccco2)nc1C=Nc1ccccc1)c1ccoc1, CCC(=O)Oc1oc(-c2ccccc2)nc1C=Nc1ccccc1OC is higher in “activity (fluorescence increase)” value: 3.7% for the first, 17.6% for the second.

Going from C=C1C(=O)O[C@@H]2[C@H]3O[C@]3(C)CCC=C(C)CC[C@@H]12 to Cc1ccc(S(=O)(=O)N2CCN(c3nc(C)c4c(c3C#N)CC(C)(C)OC4)CC2)cc1, the “activity (fluorescence increase)” value rises from -1.87% to 22.2%.

Going from NS(=O)(=O)c1ccc(N=Nc2cc3ccccc3c(C(=O)O)c2O)cc1 to O=c1c(O)c(-c2ccc(O)cc2)oc2cc(O)ccc12, the “activity (fluorescence increase)” value rises from 4.72% to 9.35%.

First: Cn1c(N2CCOCC2)nc2c1c(=O)n(Cc1ccc(Cl)c(Cl)c1)c(=O)n2C
Second: Fc1ccc2[nH]c3c(N4CCN(Cc5ccc6c(c5)OCO6)CC4)ncnc3c2c1
The “activity (fluorescence increase)” value of the first is higher: 13% for the first, 12% for the second.

Going from COc1cccc2c1C(=N)c1c(O)c3c(c(O)c1C2=O)C[C@](O)(C(C)=O)C[C@@H]3O[C@H]1C[C@H](N)[C@@H](O)[C@H](C)O1 to O=C1Nc2ccc(I)cc2/C1=C/c1cc(Br)c(O)c(Br)c1, the “activity (fluorescence increase)” value rises from 16% to 17%.

Going from ClC(Br)=C(n1cnc2ccccc21)n1cnc2ccccc21 to CC(=O)Oc1ccc(C(c2ccc(OC(C)=O)cc2)c2ccccn2)cc1, the “activity (fluorescence increase)” value falls from 11.1% to 10.2%.

Compared with NCCSc1nc2ccccc2s1, Clc1ccc(-c2nnc3sc(Cc4cccs4)nn23)cc1 is lower in “activity (fluorescence increase)” value: 11.3% for the first, 4.63% for the second.

In the case of CC1CCN(CC[S-])CC1.O.O.[Cl][Pt], the “activity (fluorescence increase)” value is reported as 28.3%.

In the case of C=CCNC(=O)C(C#N)c1nc2ccccc2nc1N1CCCCCC1 (stereo not given), the Potency is reported as 15.8 µM (active).
In the case of C[n+]1cc2c3c(ccc2c2ccc4cc5c(cc4c21)OCO5)OCO3, the Potency is reported as 10 µM (active).
With CCNC(=O)c1cc2c(=O)n3cccc(C)c3nc2n(CCc2ccccc2)c1=N the Potency was 12.6 µM (active).
For CC(C)N1CC=C2C(C#N)=C(N)C(C#N)(C#N)C(c3ccccc3)C2C1 (stereo not given), the Potency was 5.01 µM (active).
In the case of CCCCCCc1cc2cc(-c3nnc(-c4ccccc4O)o3)c(=O)oc2cc1O, the Potency is reported as 0.0126 µM (active).
